Source: PubChem
INS-1E GSIS act: GLuc luminescence reporter in INS-1E cells, primary screen for activators of glucose-dependent secretion of insulin. activation, % at 16.6 µM. INS-1E GLuc reporter insulin secretion, 2-3 h. 370,000 compounds, 0.61% hits;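 active means lowest replicate activation of at least 40%, so every replicate reaches that level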;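 further: 0% = median of neutral control wells and 100% = median of IBMX positive control wells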
miR-122 sensor: miR-122 Renilla sensor signal increase in Huh7, primary screen, miR-122 inhibitor project, cell-based, single point, plate reader. 340,000 compounds, 0.3% hits. activation (reporter increase), % at 12.5 µM. Huh7 miR-122 Renilla luciferase sensor, 48 h; neutral wells = 0, positive control = 100. AID 602342, 2012;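 active means mean replicate activation score at least 90 and every replicate individually at or above 90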;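 further: higher luciferase means less miR-122 activity so hits act as miR-122 inhibitors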
HIV Env fusion: inhibitors of HIV-1 Env-driven cell-cell fusion, primary screen, HeLa-JRFL effector, CEM21 target cells, luciferase | AID 651610, 2012 | inhibition, % at 12.3 µM | 360,000 compounds, 1.1% hits;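 active means mean replicate inhibition score of at least 50 and every replicate individually at or above 50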;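 further: 0% = plate neutral controls and 100% = maraviroc near 300 nM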
PAX8 reporter: inhibitors of PAX8-driven TPO luciferase reporter, primary screen, RMG-I cells, single concentration; inhibition, % at 12.6 µM; 360,000 compounds, 1.2% hits; SteadyGlo, 24 h; AID 652154, 2013;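 active means mean replicate inhibition at least 60% with every replicate also reaching 60%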;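 further: luciferase light reporting Pax8 driven TPO promoter activity; plate controls were median of neutral control wells for no effect and mitoxantrone controls for full effect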
EWS-Fli block: EWS/Fli-driven NR0B1 reporter inhibitors, primary screen, A673 cells, NR0B1 luciferase, luminescence, MLPCN library. viability-normalised. 350,000 compounds, 0.67% hits. inhibition, % at 12.6 µM;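 active means mean inhibition of at least 50% after viability correction, with every replicate also passing that limit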;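 further: firefly luciferase signal divided by Alamar Blue viability fluorescence both relative to DMSO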
C2C12 statin: suppressors of statin myotoxicity in C2C12 myotubes, primary screen, cell-based, single point, plate reader; C2C12 myotubes + simvastatin, ATP luminescence, 48 h; scaled: DMSO 0, geranylgeraniol control 100; rescue of ATP level, % at 7.49 µM; 330,000 compounds, 0.78% hits; AID 602340, 2012;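 active means mean ATP rescue above about 67%, or every replicate alone reaching that limit, limit read from the data, passing the limit was not always enough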;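 further: myotubes were challenged with 10 µM simvastatin during compound exposure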
DNA binding: DNA binders by acridine orange displacement, dose response, counter-screen for EWS/Fli inhibitor project, biochemical, fluorescence polarization, cherry-pick; 640 compounds, 2% hits; AID 720586, 2013; shares compounds with EWS-Fli block; salmon sperm DNA acridine orange fluorescence polarization; AC35, µM (highest dose often 68 µM), without a hit: at the highest dose activity change, negative = DNA binding;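 active means fitted curve reaches a 35% signal fall AC35 below twice the sample's top valid tested dose, actives reach about 48 µM in these data; inactive means the rest, including activity in the rising direction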;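 further: lower polarization ratio signals compound binding to DNA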
The depositor's hits bear a star; i = inactive; ? = inconclusive; . = no result shown; ! = not active in a repeat; [ ] = remark or other dose. The list is not random: actives were taken first. Their share in the collection is about 3.1%.

SMILES	INS-1E GSIS act	miR-122 sensor	HIV Env fusion	PAX8 reporter	EWS-Fli block	C2C12 statin	DNA binding
C[C@@H]1CN([C@H](C)CO)C(=O)c2cc(N(C)C)ccc2O[C@@H](C)CCCCO[C@H]1CN(C)Cc1ccc(C(=O)Nc2ccccc2N)cc1	7	.	.	.	.	.	.
COc1cc(/C=N/NS(=O)(=O)c2ccc(C)cc2)ccc1OCc1cccc(C(=O)O)c1	9	0	72*	91*	79*	4	-9%
O=C(O)c1ccccc1C(=O)Nc1ccc(Oc2ccc3ccccc3c2)cc1	-2	-3	-8	-46	58*	16	1%
COc1ccc(NC(=O)C(OC)c2ccccc2)cc1Cl (stereo not drawn)	16	-2	.	15	.	4	.
COc1ccc(/C=C2\SC(=S)N(CCCC(=O)Nc3ccc(O)cc3)C2=O)cc1	-17	5	20	39	61*	6	-11%
O=C(CCCN1C(=O)/C(=C/c2ccccc2Cl)SC1=S)NNC(=O)c1ccc(Cl)cc1Cl	.	.	57*	21	72*	.	4%
COc1ccc(NC(=O)Nc2cccc3c2O[C@H](CN(C)S(=O)(=O)c2ccccc2)[C@H](C)CN([C@H](C)CO)C3=O)cc1	-4	-8[16.7 µM]	39[16.7 µM]	-19	-10	-18	.
Cc1ccc(S(=O)(=O)Nc2cccc3c2O[C@@H](CN(C)C)[C@H](C)CN([C@@H](C)CO)C3=O)cc1	18	9[16.7 µM]	0[16.7 µM]	-4	7	-38	.
O=c1[nH]c(N/N=C\c2ccc3c(c2)OCO3)nc2ccccc12	-7	-1	i	-148	-135	7	.
COc1ccc(NC(=O)N(C)C[C@@H]2Oc3ccc(NC(=O)NC(C)C)cc3CC(=O)N([C@H](C)CO)C[C@H]2C)cc1	12	0[16.7 µM]	-14[16.7 µM]	-2	-13	17	.
CC(=O)Nc1cccc(-c2ccnc3c2CC(C)(C(=O)NCc2ccc(N(C)C)cc2)O3)c1 (stereo not drawn)	15	14	-10	35	54*	-10	-15%
COc1ccc(NC(=O)Nc2ccc3c(c2)C(=O)N([C@@H](C)CO)C[C@H](C)[C@@H](CN(C)Cc2ccc(C(F)(F)F)cc2)OCCCC[C@H](C)O3)cc1	-9	2[16.7 µM]	28[16.7 µM]	48	7	-221	.
COc1ccc2c3c([nH]c2c1)[C@H](CO)N(S(C)(=O)=O)CC31CCN(Cc2cccc(F)c2)CC1	-9	.	.	.	6	.	.
O=C(NCC[C@@H]1CC[C@H](NS(=O)(=O)c2ccccc2)[C@H](CO)O1)c1ccc2c(c1)OCO2	10	.	-8[16.7 µM]	-8	4	4	.
COc1ccc(CNc2ncc(-c3ccc(F)cc3)n2C)c2ccccc12	-30	2	41	46	82*	0	4%
Cc1ccc(S(=O)(=O)N(C)C[C@@H]2Oc3cc(C#Cc4ccncc4)ccc3S(=O)(=O)N([C@@H](C)CO)C[C@H]2C)cc1	.	-18[16.7 µM]	.	83*	53*	-13	-3%
CO[C@H]1CN(C)C(=O)c2cc(NC(=O)C3CC3)ccc2OC[C@H](C)N(C(=O)Cc2ccccn2)C[C@@H]1C	-1	.	-6[16.7 µM]	1	-2	2	.
O=c1c2ccccc2nc(/C=C/c2cc(Br)ccc2O)n1CCCO	0	.	i	42	53*	46	2%
COc1ccc(CN(C)C[C@@H]2OCCCC[C@@H](C)Oc3ccc(NC(=O)C4CCCCC4)cc3C(=O)N([C@@H](C)CO)C[C@@H]2C)cc1	-16	-1[16.7 µM]	8[16.7 µM]	33	.	.	.
C[C@@H]1CN([C@@H](C)CO)C(=O)Cc2cc(N(C)C)ccc2O[C@H]1CN(C)Cc1ccc(C(=O)Nc2ccccc2N)cc1	14	113*[16.7 µM]	-16[16.7 µM]	77*	60*	39	-2%[60 µM]
CCc1nc(N)nc(N)c1-c1ccc(Cl)c(N=[N+]=[N-])c1	50*	1	44	16	67*!	.	-7%
COC(=O)COc1ccc(-c2nccc(-c3ccccn3)n2)cc1	-2	1	?	4	54*	-6	4%
O=C(Nc1ccc(Br)cc1)c1ccc(F)c(S(=O)(=O)N2CCN(c3ccccn3)CC2)c1	-7	.	26	40	59*	.	-6%
O=C(CCCN1C(=O)S/C(=C\c2ccccc2)C1=O)NNC(=O)c1ccccc1O	-2	2	71*	57	74*	10	13%
